Our source for the binding signal values is article PMC7862700, “An all-to-all approach to the identification of sequence-specific readers for epigenetic DNA modifications on cytosine”.

What all share (test): DAPPL (digital affinity profiling via proximity ligation, sequencing); 10 mM Tris-HCl pH 7.5, 50 mM NaCl, 1 mM DTT, 4% glycerol, room temperature, 30 min; GST-TFs on glutathione beads, 16-mer random dsDNA library, 0.1% formaldehyde crosslink after washing; high values mean tight binding
What all share (details): protein: recombinant; tags: N-terminal GST; dsDNA, one strand shown

One assay addresses T1, FLI1 (Homo sapiens, UniProt Q01543 1-452).
T1 sequence: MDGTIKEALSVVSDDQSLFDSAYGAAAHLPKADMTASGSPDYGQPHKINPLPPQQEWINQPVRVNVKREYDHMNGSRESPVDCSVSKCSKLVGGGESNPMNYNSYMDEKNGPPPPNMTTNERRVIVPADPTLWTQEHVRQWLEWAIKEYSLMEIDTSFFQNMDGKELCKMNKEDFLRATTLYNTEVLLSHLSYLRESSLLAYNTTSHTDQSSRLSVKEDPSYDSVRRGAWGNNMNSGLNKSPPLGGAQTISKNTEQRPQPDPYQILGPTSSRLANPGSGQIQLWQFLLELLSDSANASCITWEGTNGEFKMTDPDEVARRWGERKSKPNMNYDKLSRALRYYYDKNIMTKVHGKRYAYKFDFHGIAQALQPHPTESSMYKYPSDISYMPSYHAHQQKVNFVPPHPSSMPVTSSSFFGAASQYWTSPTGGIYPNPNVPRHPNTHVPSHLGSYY
In outline:
(§1)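 Binding signal is defined as a hexamer's read frequency for one factor over its frequency for the tag-only sample. To obtain reads, GST-fused human transcription factors were expressed in yeast, captured on glutathione beads, barcoded with DNA and pooled with that sample. Pools met 200 nmole of a 16-mer random double-stranded DNA library in Tris/NaCl/DTT/glycerol buffer for 30 min at room temperature before washing, 0.1% formaldehyde crosslinking, proximity ligation (BsaI/T4 ligase, 1 h, 37 °C), PCR and Illumina NextSeq500 sequencing.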

For another assay, the target named is T2, ELK1 (Homo sapiens, UniProt P19419 1-428).
T2 sequence: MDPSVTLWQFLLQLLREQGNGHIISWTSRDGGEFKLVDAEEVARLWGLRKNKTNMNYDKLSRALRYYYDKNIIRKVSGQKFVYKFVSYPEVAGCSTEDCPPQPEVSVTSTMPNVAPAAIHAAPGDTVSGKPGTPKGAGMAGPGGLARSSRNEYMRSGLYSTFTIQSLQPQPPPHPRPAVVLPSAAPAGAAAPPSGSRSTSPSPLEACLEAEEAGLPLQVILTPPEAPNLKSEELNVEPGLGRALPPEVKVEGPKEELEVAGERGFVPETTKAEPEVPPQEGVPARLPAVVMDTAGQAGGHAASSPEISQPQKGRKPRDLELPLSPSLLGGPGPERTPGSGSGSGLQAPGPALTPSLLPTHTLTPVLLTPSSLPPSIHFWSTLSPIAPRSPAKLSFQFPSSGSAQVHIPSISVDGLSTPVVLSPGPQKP
Put shortly: as §1

A further assay has as its target T3, GABPA (Homo sapiens, UniProt Q06546 1-454).
T3 sequence: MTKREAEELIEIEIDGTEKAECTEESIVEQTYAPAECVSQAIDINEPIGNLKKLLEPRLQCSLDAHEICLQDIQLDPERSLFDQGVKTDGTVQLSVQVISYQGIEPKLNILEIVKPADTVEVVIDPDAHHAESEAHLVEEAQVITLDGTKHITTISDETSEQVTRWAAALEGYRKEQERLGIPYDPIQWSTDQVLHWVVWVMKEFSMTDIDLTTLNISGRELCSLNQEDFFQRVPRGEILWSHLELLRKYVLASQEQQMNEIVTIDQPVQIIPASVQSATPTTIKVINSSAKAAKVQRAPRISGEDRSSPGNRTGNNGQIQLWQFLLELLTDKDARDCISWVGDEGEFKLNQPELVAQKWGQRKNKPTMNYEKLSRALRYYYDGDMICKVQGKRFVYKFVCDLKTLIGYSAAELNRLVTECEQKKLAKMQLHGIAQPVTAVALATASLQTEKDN
In outline: as §1

The target in another assay is T4, ERG (Homo sapiens, UniProt P11308 1-479).
T4 sequence: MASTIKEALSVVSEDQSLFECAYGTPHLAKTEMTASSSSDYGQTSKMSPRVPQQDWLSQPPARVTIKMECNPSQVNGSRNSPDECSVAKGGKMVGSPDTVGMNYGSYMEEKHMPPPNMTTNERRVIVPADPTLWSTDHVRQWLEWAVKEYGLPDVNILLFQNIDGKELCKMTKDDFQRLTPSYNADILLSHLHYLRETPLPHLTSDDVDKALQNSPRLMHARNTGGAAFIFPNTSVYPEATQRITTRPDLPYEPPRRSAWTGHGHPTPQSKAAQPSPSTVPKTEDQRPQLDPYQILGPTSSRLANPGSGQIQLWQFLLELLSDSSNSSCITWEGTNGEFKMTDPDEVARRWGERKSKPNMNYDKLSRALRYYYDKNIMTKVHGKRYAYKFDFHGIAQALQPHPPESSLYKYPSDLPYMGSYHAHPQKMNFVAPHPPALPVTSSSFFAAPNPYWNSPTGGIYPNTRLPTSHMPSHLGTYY
In outline: as §1

In a further assay the target is ELF1 (Homo sapiens, UniProt P32519 1-619). In outline: as §1
Chain of ELF1 (P32519 whole entry): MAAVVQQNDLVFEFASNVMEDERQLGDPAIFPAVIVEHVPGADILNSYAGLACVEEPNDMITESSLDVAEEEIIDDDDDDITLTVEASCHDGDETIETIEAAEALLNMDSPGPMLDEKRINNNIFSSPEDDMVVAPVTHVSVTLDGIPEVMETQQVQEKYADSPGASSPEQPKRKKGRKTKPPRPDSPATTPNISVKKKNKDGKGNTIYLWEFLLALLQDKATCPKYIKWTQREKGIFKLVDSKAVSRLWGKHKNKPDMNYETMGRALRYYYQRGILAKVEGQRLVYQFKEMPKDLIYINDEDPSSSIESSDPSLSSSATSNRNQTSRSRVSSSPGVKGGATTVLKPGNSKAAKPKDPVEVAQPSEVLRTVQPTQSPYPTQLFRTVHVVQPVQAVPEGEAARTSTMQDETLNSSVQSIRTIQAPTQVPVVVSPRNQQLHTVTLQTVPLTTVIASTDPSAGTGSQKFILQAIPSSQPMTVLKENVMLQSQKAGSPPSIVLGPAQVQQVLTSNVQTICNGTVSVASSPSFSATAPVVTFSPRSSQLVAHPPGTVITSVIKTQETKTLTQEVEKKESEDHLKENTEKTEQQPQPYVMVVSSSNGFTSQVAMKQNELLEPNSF
The target in a further assay is T5, EHF (Homo sapiens, UniProt Q9NZC4 1-300).
T5 sequence: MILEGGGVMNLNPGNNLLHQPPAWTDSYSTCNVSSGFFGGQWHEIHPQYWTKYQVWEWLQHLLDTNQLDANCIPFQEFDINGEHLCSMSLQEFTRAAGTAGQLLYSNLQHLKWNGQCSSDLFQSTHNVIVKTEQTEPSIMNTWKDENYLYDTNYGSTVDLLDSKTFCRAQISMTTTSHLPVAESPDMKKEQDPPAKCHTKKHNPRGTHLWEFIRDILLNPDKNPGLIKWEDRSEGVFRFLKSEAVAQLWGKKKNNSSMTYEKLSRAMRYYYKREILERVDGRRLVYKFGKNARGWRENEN
In outline: as §1

The target of a further assay is SPI1 (Homo sapiens, UniProt P17947 1-270). In outline: as §1
Another assay addresses SPIB (Homo sapiens, UniProt Q01892 1-262). Put shortly: as §1
The next assay has as its target T6, ELK3 (Homo sapiens, UniProt P41970 1-407).
T6 sequence: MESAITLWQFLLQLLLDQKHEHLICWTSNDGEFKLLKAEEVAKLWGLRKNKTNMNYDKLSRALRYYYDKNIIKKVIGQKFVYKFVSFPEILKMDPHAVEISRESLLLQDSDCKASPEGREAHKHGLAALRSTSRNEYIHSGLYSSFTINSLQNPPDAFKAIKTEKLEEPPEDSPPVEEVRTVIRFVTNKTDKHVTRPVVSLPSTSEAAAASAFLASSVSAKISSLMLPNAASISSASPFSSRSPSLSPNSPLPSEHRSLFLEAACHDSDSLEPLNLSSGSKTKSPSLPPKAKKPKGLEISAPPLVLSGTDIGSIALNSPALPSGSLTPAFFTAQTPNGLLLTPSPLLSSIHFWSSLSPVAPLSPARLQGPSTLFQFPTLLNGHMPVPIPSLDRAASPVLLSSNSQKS
Put shortly:
as §1

Chain of SPIB (Q01892 whole entry): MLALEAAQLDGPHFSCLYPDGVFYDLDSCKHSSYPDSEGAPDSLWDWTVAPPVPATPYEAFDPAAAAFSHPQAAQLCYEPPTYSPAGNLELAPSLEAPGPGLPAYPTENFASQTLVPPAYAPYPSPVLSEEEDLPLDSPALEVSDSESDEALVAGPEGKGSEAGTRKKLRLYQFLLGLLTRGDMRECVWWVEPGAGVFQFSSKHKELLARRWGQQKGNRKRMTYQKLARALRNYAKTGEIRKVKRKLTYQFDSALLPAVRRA

For CGAATA, the binding signal with FLI1 is 1.09 fold enrichment (6-mer frequency, TF over GST control); in the assay with ELK1, 1.23 fold enrichment (6-mer frequency, TF over GST control); in the assay with GABPA it was 1.17 fold enrichment (6-mer frequency, TF over GST control); with ERG, 1.07 fold enrichment (6-mer frequency, TF over GST control); with ELF1 it was 1.28 fold enrichment (6-mer frequency, TF over GST control); with EHF, 1.2 fold enrichment (6-mer frequency, TF over GST control). In addition, the binding signal is 1.13 fold enrichment (6-mer frequency, TF over GST control) with SPI1; 1.11 fold enrichment (6-mer frequency, TF over GST control) with SPIB; 1.21 fold enrichment (6-mer frequency, TF over GST control) with ELK3.
For the sequence TTAATG, the binding signal with FLI1 is 1.24 fold enrichment (6-mer frequency, TF over GST control); with ELK1, 1.27 fold enrichment (6-mer frequency, TF over GST control); in the assay with GABPA it was 1.3 fold enrichment (6-mer frequency, TF over GST control); with ERG, 1.14 fold enrichment (6-mer frequency, TF over GST control); in the assay with ELF1 it was 1.17 fold enrichment (6-mer frequency, TF over GST control); with EHF it was 1.19 fold enrichment (6-mer frequency, TF over GST control). For the same sequence, the binding signal with SPI1 is 1.24 fold enrichment (6-mer frequency, TF over GST control); with SPIB, 1.2 fold enrichment (6-mer frequency, TF over GST control); with ELK3, 1.14 fold enrichment (6-mer frequency, TF over GST control).
AACTGG: the binding signal was 1.22 fold enrichment (6-mer frequency, TF over GST control) with FLI1; 1.22 fold enrichment (6-mer frequency, TF over GST control) with ELK1; 1.29 fold enrichment (6-mer frequency, TF over GST control) with GABPA; 1.31 fold enrichment (6-mer frequency, TF over GST control) in the assay with ERG; 1.27 fold enrichment (6-mer frequency, TF over GST control) in the assay with ELF1; 1.17 fold enrichment (6-mer frequency, TF over GST control) in the assay with EHF. Moreover, the binding signal is 1.31 fold enrichment (6-mer frequency, TF over GST control) with SPI1; 1.25 fold enrichment (6-mer frequency, TF over GST control) with SPIB; 1.28 fold enrichment (6-mer frequency, TF over GST control) with ELK3.
Turning to CTAATA, the binding signal was 1.21 fold enrichment (6-mer frequency, TF over GST control) with FLI1; 1.15 fold enrichment (6-mer frequency, TF over GST control) in the assay with ELK1; 1.13 fold enrichment (6-mer frequency, TF over GST control) with GABPA; 1.17 fold enrichment (6-mer frequency, TF over GST control) in the assay with ERG; 1.19 fold enrichment (6-mer frequency, TF over GST control) with ELF1; 1.25 fold enrichment (6-mer frequency, TF over GST control) with EHF. The binding signal with SPI1 was 1.24 fold enrichment (6-mer frequency, TF over GST control); in the assay with SPIB, 1.17 fold enrichment (6-mer frequency, TF over GST control); with ELK3, 1.06 fold enrichment (6-mer frequency, TF over GST control).
Consider TAGTAC, for which the binding signal in the assay with FLI1 was 1.11 fold enrichment (6-mer frequency, TF over GST control); with ELK1 it was 1.13 fold enrichment (6-mer frequency, TF over GST control); with GABPA, 1.22 fold enrichment (6-mer frequency, TF over GST control); in the assay with ERG it was 1.24 fold enrichment (6-mer frequency, TF over GST control); with ELF1, 1.16 fold enrichment (6-mer frequency, TF over GST control); in the assay with EHF, 1.08 fold enrichment (6-mer frequency, TF over GST control). Also, the binding signal with SPI1 is 1.07 fold enrichment (6-mer frequency, TF over GST control); with SPIB it was 1.06 fold enrichment (6-mer frequency, TF over GST control); in the assay with ELK3, 1.12 fold enrichment (6-mer frequency, TF over GST control).
With AAAGAC, the binding signal in the assay with FLI1 is 1.06 fold enrichment (6-mer frequency, TF over GST control); in the assay with ELK1 it was 1.07 fold enrichment (6-mer frequency, TF over GST control); with GABPA it was 1.02 fold enrichment (6-mer frequency, TF over GST control); with ERG, 1.07 fold enrichment (6-mer frequency, TF over GST control); with ELF1, 1 fold enrichment (6-mer frequency, TF over GST control); with EHF, 1.05 fold enrichment (6-mer frequency, TF over GST control). Moreover, the binding signal is 1.1 fold enrichment (6-mer frequency, TF over GST control) with SPI1; 1.08 fold enrichment (6-mer frequency, TF over GST control) in the assay with SPIB; 1.02 fold enrichment (6-mer frequency, TF over GST control) in the assay with ELK3.
Consider CCCCTC, for which the binding signal was 1.48 fold enrichment (6-mer frequency, TF over GST control) with FLI1; 1.29 fold enrichment (6-mer frequency, TF over GST control) with ELK1; 1.45 fold enrichment (6-mer frequency, TF over GST control) in the assay with GABPA; 1.28 fold enrichment (6-mer frequency, TF over GST control) with ERG; 1.43 fold enrichment (6-mer frequency, TF over GST control) in the assay with ELF1; 1.31 fold enrichment (6-mer frequency, TF over GST control) with EHF. Besides, the binding signal in the assay with SPI1 is 1.39 fold enrichment (6-mer frequency, TF over GST control); with SPIB, 1.55 fold enrichment (6-mer frequency, TF over GST control); with ELK3 it was 1.37 fold enrichment (6-mer frequency, TF over GST control).
With CTACCA, the binding signal with FLI1 was 1.27 fold enrichment (6-mer frequency, TF over GST control); in the assay with ELK1 it was 1.27 fold enrichment (6-mer frequency, TF over GST control); with GABPA it was 1.42 fold enrichment (6-mer frequency, TF over GST control); with ERG, 1.29 fold enrichment (6-mer frequency, TF over GST control); in the assay with ELF1, 1.39 fold enrichment (6-mer frequency, TF over GST control); with EHF it was 1.22 fold enrichment (6-mer frequency, TF over GST control). The binding signal in the assay with SPI1 is 1.26 fold enrichment (6-mer frequency, TF over GST control); in the assay with SPIB, 1.23 fold enrichment (6-mer frequency, TF over GST control); with ELK3, 1.16 fold enrichment (6-mer frequency, TF over GST control).
